Experimental data reported in ChEMBL document CHEMBL3988442, “University of Dundee, Small-Polar-MMV Screening Library” (2021).
Out of some 53,000 compounds screened, about 900 (1.7%) showed an effect of 50% or more. For the sample, strong results were picked, then their nearest neighbours and some compounds at random.

test system: Mycobacterium tuberculosis; experiment: Cornell - Phenotypic assay to identify agents that inhibit growth of Mycobacterium tuberculosis; assay type: functional; parameters: scale not given: direction of the effect not stated beside the values; conditions: 10 mM as filed; unlikely as a test dose

| SMILES | Percent Effect [%] |
| --- | --- |
| COc1ccc(-n2c(SC)nc(O)c(Cc3ccccc3)c2=O)cc1 | 13.52 |
| CCOc1ccccc1CNC(=O)c1cnn(CC)c1C(F)(F)F | 4.777 |
| O[C@@H]1CN(c2nc3ccccc3s2)CC[C@H]1c1ccc2c(c1)OCO2 | 18.1 |
| CCc1ccc(NC(C(N)=O)c2ccc(F)cc2)cc1 (configuration not stated) | 17.32 |
| O=C1CC(c2ccccc2Br)c2sc(N3CCOCC3)nc2N1 (configuration not stated) | 44.02 |
| COc1cccc(N2CCN(Cc3ccc4ccn(C)c4c3)CC2=O)c1 | 57.23 |
| Cc1cc(C)n(CCCNC(=O)C(C)NC(=O)c2ccccc2Cl)n1 (configuration not stated) | -13.3 |
| N#Cc1ccc(N2CCC3(CC2)CC(OCc2cccnc2)CO3)cc1.O=C(O)C(F)(F)F (configuration not stated) | 25.8 |
| CC1CN(c2ccc(CNC(=O)NCCO)cn2)CCO1 (configuration not stated) | 2.175 |
| COc1ccc(Cc2c(O)nc(SC)n(-c3ccccc3)c2=O)cc1 | -12.72 |
| CCO[C@H]1CO[C@@]2(CCN(Cc3ccc4c(c3)OCO4)C2)C1.O=C(O)C(F)(F)F | 22.33 |
| Cc1ccc(OCCN2CCC(c3nc(C)n4c(C)csc34)CC2)cc1 | 54.47 |
| O=C1CN(C(=O)C2CN(c3ccccc3)CCO2)CCN1 (configuration not stated) | 14.68 |
| Cc1c(OCC(=O)NCc2ccccc2)c(=O)ccn1C | 2.776 |
| Cc1nc2sccn2c1CN(CCCN(C)C)Cc1ccco1.O=C(O)CC(O)(CC(=O)O)C(=O)O | 33.13 |
| COCC(=O)NCc1ccc(-c2ncncc2C(=O)N(C)C)cc1 | 50.66 |
| CCc1cnc(N2C[C@H]3C[C@H](C(=O)N4CCOCC4)[C@@H](C2)O3)nc1.O=C(O)C(F)(F)F | 10.32 |
| COC(=O)CC(c1ccc(OC)c(OC)c1OC)c1c(O)n[nH]c1C (configuration not stated) | 39.76 |
| CC(=O)NCCNC(=O)Nc1ccc(Br)cc1C(C)C | -45.7 |
| COCCN1CCN(Cc2cccc(C(=O)N(C)C)c2)CC1 | -27.32 |
| Cc1cc(O)cc(=O)n1CCCC(=O)Nc1n[nH]c2cccc(F)c12 | 103.9 |
| CC(C)N(C)Cc1n[nH]c2c1CCN(C(=O)c1ccc[nH]1)C2.O=C(O)C(F)(F)F | -20.42 |
